# According to PubChem BioAssay AID1030 (National Center for Advancing Translational Sciences (NCATS), 2008):
# Where “and” joins values, the source holds several entries; their conditions need not be identical. Equal entries are not always repeated. The campaign covered roughly 220,000 compounds. About 16,000 (7.3%) were called active. Another 25% or so got no clear call; they are omitted. Calls follow the shape of the dose curve; as a rule, active = well fitted inhibition curve with a large enough effect (not every such curve was filed as active); inconclusive = small, poorly fitted or top-dose-only effect, or another doubt; inactive = no such curve, though single readings can be large or run the other way. The entries come from a sample that favours actives as a whole.
# Biological target: Aldehyde dehydrogenase 1A1 (Homo sapiens) (UniProt P00352)
# Test: qHTS Assay for Inhibitors of Aldehyde Dehydrogenase 1 (ALDH1A1);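 as to activity, negative = inhibition: plate controls were no enzyme wells and a reference inhibitor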
# Conditions: Purified ALDH1A1, NADH fluorescence, propionaldehyde substrate; series mostly up to 75.3 µM; activity, negative = inhibition: at the top concentration
# Potency is read from the fitted curve at half-maximal effect.
# Aldehyde dehydrogenase 1A1 (Homo sapiens), sequence (P00352 whole entry, looked up): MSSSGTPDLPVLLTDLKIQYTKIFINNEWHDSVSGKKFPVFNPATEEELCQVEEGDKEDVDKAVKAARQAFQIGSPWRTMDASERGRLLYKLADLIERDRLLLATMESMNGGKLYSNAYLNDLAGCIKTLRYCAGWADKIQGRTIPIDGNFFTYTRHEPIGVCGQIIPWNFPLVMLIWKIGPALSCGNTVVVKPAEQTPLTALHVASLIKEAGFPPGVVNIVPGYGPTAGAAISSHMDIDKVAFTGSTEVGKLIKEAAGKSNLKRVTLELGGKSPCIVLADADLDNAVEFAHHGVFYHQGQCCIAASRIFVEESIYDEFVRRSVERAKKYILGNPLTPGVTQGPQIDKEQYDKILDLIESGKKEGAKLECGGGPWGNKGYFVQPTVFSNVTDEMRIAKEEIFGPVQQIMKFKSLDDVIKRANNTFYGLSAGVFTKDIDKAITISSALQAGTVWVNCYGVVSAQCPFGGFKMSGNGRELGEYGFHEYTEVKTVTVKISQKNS
Compound,"activity, negative = inhibition",Potency
CN1CCN(C(=O)O[C@@H]2c3nccnc3C(=O)N2c2ccc(Cl)cn2)CC1,-0.229% (inactive),
Cc1ccsc1C(=O)C1CCCN(Cc2ccc(O)cc2)C1 (stereo not given),-0.25% (inactive),
CN(C)c1ccc(/C=C2\CC3C4CC=C5CC(O)CCC5(C)C4CCC3(C)C2=O)cc1 (stereo not given),1.47% (inactive),
O=C1NC(=O)N(c2ccc(F)cc2)C(=O)/C1=C/c1ccc2c(c1)CCCN2Cc1ccccc1,,0.158 µM (active)
CCCC[N+]1(C)C2CC(OC(=O)C(CO)c3ccccc3)CC1C1OC12 (stereo not given),,inactive
CCC/C(=N\O)c1c[nH]c2ccccc12,5.13% (inactive),
CCOc1ccc(C2SCC(=O)Nc3c2c(C)nn3C2CCOC(C)(C)C2)cc1 (stereo not given),19.5% (inactive),
CC1(C)C(c2ccccc2)=NC(c2cccnc2)=[N+]1[O-],4.87% (inactive),
COc1ccc(CCn2c(O)c(C=NC3CC3)c(=O)[nH]c2=O)cc1OC,11% (inactive),
CN(C)C1C(=O)C(C(N)=O)=C(O)[C@@]2(O)C(=O)C3=C(O)c4c(O)cccc4[C@@](C)(O)C3C[C@@H]12 (stereo not given in full),-12.3% (inactive),
O=C(CSC1c2ccccc2-c2ccccc21)N/N=C/c1ccccc1,-2.88% (inactive),
c1ccc2sc(SNC3CCCCC3)nc2c1,,0.794 µM (active)
c1ccc2sc(N3CCNCC3)nc2c1,8.53% (inactive),
CC12CN3CC(C)(CN(C1)C3c1cccs1)C2 (stereo not given),4.85% (inactive),
Cc1cccc(N2C(=O)NC(=O)/C(=C\c3cnn(-c4ccccc4)c3)C2=O)c1,,7.08 µM (active)
Cc1cccc([C@H](C)c2cnc[nH]2)c1C,-6.99% (inactive),
O=C(NCC(c1cccnc1)N1CCN(c2ccccc2)CC1)Oc1ccccc1 (stereo not given),-6.2% (inactive),
CCOC(=O)C1CN(C)CCC1=O (stereo not given),3.02% (inactive),
CCOCCc1c(O)[nH]c(=S)[nH]c1=O,-3.64% (inactive),
CC[C@H]1CN2CCc3cc(OC)c(OC)cc3[C@@H]2C[C@@H]1C[C@H]1NCCc2cc(OC)c(OC)cc21,,inactive
CCOC(=O)c1ncn2c1[C@@H]1CCCN1C(=O)c1cc(OC)ccc1-2,-5.12% (inactive),
CC[N+]1(C)CCCC(OC(=O)C(O)(c2ccccc2)c2ccccc2)C1 (stereo not given),,inactive
COC1=C[C@@H]2[C@@H]3Cc4ccc(OC)c(O)c4[C@]2(CCN3C)CC1=O,0.364% (inactive),
CCc1cccc2c(C#N)cn(CC(=O)N3CCOCC3)c12,0.358% (inactive),

Compound,"activity, negative = inhibition",Potency
C=CCN1CCC23c4c5ccc(O)c4O[C@H]2C(=O)CC[C@@]3(O)C1C5 (stereo not given in full),,inactive
Cc1ccc(S(=O)(=O)O[C@H]2CN3CCC2CC3)cc1,4.24% [at 13.5 µM] (inactive),
N#CC1=C(N)Oc2c(c(=O)oc3ccccc23)C1c1ccccc1OC(=O)c1cccs1 (stereo not given),4.05% (inactive),
COC1=C[C@]23CCCN2CCc2cc4c(cc2[C@@H]3[C@@H]1O)OCO4,-1.15% (inactive),
Cn1c(O)c(C=NCCCC(=O)O)c(=O)n(C)c1=O,-4.25% (inactive),
CN(C)/C=C(\C=[N+](C)C)c1[nH]ncc1[N+](=O)[O-],-1.75% (inactive),
CC(=O)CC(C)C,,12.6 µM (active)
CCOC(=O)CC1=C(C(=O)OCC)C2(C(=O)N1)C(C(=O)OC)=C(N)Oc1ccccc12 (stereo not given),6.23% (inactive),
CCOC(=O)C(O)(c1ccc(N=Cc2ccccc2O)c(C)c1)C(F)(F)F (stereo not given),-8.17% (inactive),
Cc1cc(-c2ccc(N)c(C)c2)ccc1N,,28.2 µM (active)
NCC(O)c1ccc(O)cc1 (stereo not given),,inactive
COC(=O)c1ccc2[se]c(CC3CCCCC3)c(I)c2c1,4.76% (inactive),
c1ccc(CN2CC[C@@]3(CCCNC3)C2)cc1,6.49% (inactive),
COC(=O)CN1C(=O)C2(C(C(=O)OC)=C(N)Oc3ccccc32)C2=C1CC(C)(C)CC2=O (stereo not given),,1 µM (active)
CC(C)n1c(=O)c(C=Nc2ccc(Br)cc2)c(O)n(Cc2ccco2)c1=O,,14.1 µM (active)
CC(=O)Cc1ccc(OC(C)C)cc1,4.31% (inactive),
C/C(=C\C=C/[C@@H](C)C(=O)O)[C@H]1CN[C@H](C(=O)O)[C@@H]1CC(=O)O,-4.2% (inactive),
c1ccc(C2NCc3ccccc3-n3cccc32)cc1 (stereo not given),-2.04% (inactive),
C[C@@H]1C[C@@H]2O[C@H]2/C=C\C=C\C(=O)Cc2c(Cl)c(O)cc(O)c2C(=O)O1,-5.35% (inactive),
CN(C)C(=O)Oc1cc(=O)n2c3c(cccc13)CCC2,-0.966% (inactive),
C=CCN1C(=O)C2(C(C(=O)OCC)=C(N)Oc3c2c(=O)oc2ccccc32)c2ccccc21 (stereo not given),,0.398 µM (active)
CO[C@@H]1C[C@@H](C[C@H]2CC[C@H](C)[C@@H]([C@@H](C)C(=O)O)O2)O[C@]2(O[C@](C)([C@H]3CC[C@@](C)(C4OC([C@H]5O[C@@](O)(CO)[C@H](C)C[C@@H]5C)C[C@@H]4C)O3)C[C@H]2C)[C@@H]1C (stereo not given in full),-0.0239% (inactive),
CCCOC(=O)C1C2c3ccccc3C(c3ccccc32)C1C(=O)O (stereo not given),-3.46% (inactive),
Cc1cc(C)cc(NC(=S)NC2CC3CCCC(C2)N3Cc2cccs2)c1 (stereo not given),-4.86% (inactive),

Compound,"activity, negative = inhibition",Potency
COc1ccc(C2=NOC(COC(=O)c3ccc4ccccc4n3)C2)cc1 (stereo not given),,5.62 µM (active)
CC(=O)NC(=O)NC(C)Cc1ccccc1 (stereo not given),4.95% (inactive),
O=C(OCC(=O)c1cccs1)C1=COCCO1,,14.1 µM (active)
COc1ccc2c3c1O[C@H]1C[C@@H](O)C=C[C@@]31CCN(C)C2,-3.43% (inactive),
C[C@H]1CC[C@@]2(NC1)O[C@@H]1C[C@H]3[C@@H]4CC=C5C[C@@H](O)CC[C@]5(C)[C@@H]4CC[C@]3(C)[C@@H]1[C@@H]2C,6.18% [at 20.9 µM] (inactive),
COc1cc2c(cc1OC)[C@@H]1C(=O)c3ccc(O)c(CC=C(C)C)c3OC1CO2 (stereo not given in full),9.01% (inactive),
NCC[Se][Se]CCN,,3.55 µM (active)
CC(=O)c1c(O)c(C)c(O)c(Cc2c(O)c3c(c(C(=O)/C=C/c4ccccc4)c2O)OC(C)(C)C=C3)c1O,,17.8 µM (active) and 14.1 µM (active)
O=C(O)C1C2CCC(O2)C1C(=O)O (stereo not given),8.57% (inactive),
CN(C)c1nc(N(C)C)nc(N(C#N)CCCl)n1,,6.31 µM (active)
C=CCSSCC=C,,6.31 µM (active)
O=C(CN1CCCC1=O)NCCc1ccccc1,4.93% (inactive),
CN(C)CCCN=Cc1c(O)n(Cc2ccco2)c(=O)[nH]c1=O,-1.51% (inactive),
COc1cc(C(=S)N2CCOCC2)ccc1O,,18.9 µM (active)
CC(=O)Nc1ccccc1C(=O)OCC(=O)c1cccc2ccccc12,1.69% (inactive),
CCCCC(=O)N/N=C/c1c(O)n(CC)c(=S)n(CC)c1=O,-14.7% (inactive),
O=c1oc2ccccc2c(O)c1C(c1ccccc1O)c1c(O)c2ccccc2oc1=O,10.4% (inactive),
Cc1ccc(-c2cc(C(=O)N3CCC4(CC3)OCCO4)no2)cc1,-7.21% (inactive),
CCN1C[C@]2(COC)C(O)C[C@H](OC)[C@@]34C5C[C@]6(O)C(OC)C(O)[C@](OC(C)=O)(C5C6OC(=O)c5ccccc5)C(C(OC)C23)C14 (stereo not given in full),-3.76% (inactive),
NC[C@H](O)c1ccc(O)cc1,-2.77% [at 20.9 µM] (inactive),
O=C1C2(Cl)C3(Cl)C4(Cl)C(Cl)(Cl)C5(Cl)C3(Cl)C1(Cl)C5(Cl)C24Cl (stereo not given),0.669% (inactive),
O=Cc1cn(Cc2ccc(F)cc2Cl)c2ccccc12,,3.16 µM (active)
CCCCCCCCCCCCCC(=O)O[C@@H]1[C@@H](C)[C@@]2(O)[C@@H](C=C(CO)C[C@]3(O)C(=O)C(C)=C[C@@H]23)[C@@H]2C(C)(C)[C@]12OC(C)=O,-2.86% (inactive),
CCOC(=O)C1=C(C)OC(N)=C(C(=O)OC)C12C(=O)Nc1ccc(Br)cc12 (stereo not given),0.235% (inactive),

Compound,"activity, negative = inhibition",Potency
O=C1NC(=O)C(CCc2ccccn2)(Cc2cccc(Cl)c2Cl)C(=O)N1c1ccc(Br)cc1 (stereo not given),2.63% (inactive),
O=C(C1CC(=O)N(C2CCCC2)C1)N1CCC2(CC1)OCCO2 (stereo not given),2.67% (inactive),
COc1ccc(C(=O)C2CCCN(Cc3ccc(C)s3)C2)cc1OC (stereo not given),-3.12% (inactive),
CC(C)CC(C)Nc1ccc(Nc2ccccc2)cc1 (stereo not given),,14.1 µM (active)
c1ccc2sc(C3CCCNC3)nc2c1 (stereo not given),8.39% (inactive),
CC(C(=O)Nc1ccc(Cl)cc1Cl)N1CC=C(c2ccccc2)CC1 (stereo not given),-8.8% (inactive),
O=C1C2CCN(CC2)C1(CO)CO,,inactive
CCCn1c(C(=O)c2ccccc2OC)nc2ccccc21,-12.3% (inactive),
CC(C)(c1ccc(OC[C@@H]2CO2)cc1)c1ccc(OC[C@H]2CO2)cc1,-3.47% (inactive),
CC(=O)c1c(O)c(C)c(O)c(Cc2c(O)c3c(c(C(=O)/C=C\c4ccccc4)c2O)OC(C)(C)C=C3)c1O,,22.4 µM (active)
CCN(CC)P(=O)(Oc1cccc(C)c1)N(CC)CC,2.46% (inactive),
CNC(C)[C@@H](O)c1ccccc1 (stereo not given in full),-5.15% (inactive),
ClCCBr,6.88% (inactive),
CC(C)(O)c1[se]c2ccccc2c1I,-9.12% (inactive),
CC[N+](CC)(CC)CCCCCCCCCC[N+](CC)(CC)CC,0.542% (inactive),
CCN1C[C@@]2(COC)CC[C@H](OC)[C@]34[C@@H]1[C@]1(OCO[C@@]15C[C@@H](OC)C1C[C@H]3[C@H]5[C@@H]1OC)[C@H](O)[C@@H]24,-7.9% [at 20.9 µM] (inactive),
C1CC[C@H]([C@@]23C[C@H](C[C@H]4CCCN[C@H]42)[C@@H]2CCCCN2C3)NC1,5.48% (inactive),
CC1CCCCN1Cc1cccnc1 (stereo not given),-10.2% (inactive),
COC(=O)N(c1ccc(OC)cc1)P1(=S)OCCC(C)O1 (stereo not given),,2.24 µM (active)
Fc1ccc(C(OCCN2CCN(C/C=C\c3ccccc3)CC2)c2ccc(F)cc2)cc1,-3.07% (inactive),
Cc1ccc(-c2nn(CCC#N)cc2C(=O)O)cc1C,18.1% (inactive),
ClC(Cl)=C(Cl)C(Cl)=C(Cl)Cl,6.19% (inactive),
ClC(Cl)(Cl)c1ccccc1,,inactive
